The structures appear in SMILES notation.

One test has as its system AIFM1. Further details: species or system human, MV4-11 + K-562 + COLO205 + SK-N-BE2 + OVCAR-8. As to conditions: read-out: apparent Kd; compound concentrations: 100 nM and 1000 nM (sheet 'Samples'), CATDS: 7.0265848272952805E-2; n = 1.
For a further test, the system named is CLK1. Further details: species or system human, MV4-11 + K-562 + COLO205 + SK-N-BE2 + OVCAR-8. As to conditions: read-out: apparent Kd; compound concentrations: 100 nM and 1000 nM (sheet 'Samples'), CATDS: 0.104887627590219; n = 1.
Another test concerns CLK4. Further details: species or system human, MV4-11 + K-562 + COLO205 + SK-N-BE2 + OVCAR-8. As to conditions: read-out: apparent Kd; compound concentrations: 100 nM and 1000 nM (sheet 'Samples'), CATDS: 9.5715512322220406E-2; n = 1.
For a further test, the system named is CSNK1G1. Further details: species or system human, MV4-11 + K-562 + COLO205 + SK-N-BE2 + OVCAR-8. To be noted: read-out: apparent Kd; compound concentrations: 100 nM and 1000 nM (sheet 'Samples'), CATDS: 5.5121042551324002E-2; n = 1.
In another test the test system is DAPK3. Further details: species or system human, MV4-11 + K-562 + COLO205 + SK-N-BE2 + OVCAR-8. To be noted: read-out: apparent Kd; compound concentrations: 100 nM and 1000 nM (sheet 'Samples'), CATDS: 8.3155449206082505E-2; n = 1.
Another test concerns DCTPP1. More on the design: species or system human, MV4-11 + K-562 + COLO205 + SK-N-BE2 + OVCAR-8. To be noted: read-out: apparent Kd; compound concentrations: 100 nM and 1000 nM (sheet 'Samples'), CATDS: 5.7600915047594299E-2; n = 1.
The next test deals with FN3KRP. Further details: species or system human, MV4-11 + K-562 + COLO205 + SK-N-BE2 + OVCAR-8. To be noted: read-out: apparent Kd; compound concentrations: 100 nM and 1000 nM (sheet 'Samples'), CATDS: 6.5569795708597098E-2; n = 1.
A further test has as its system FN3K. Further details: species or system human, MV4-11 + K-562 + COLO205 + SK-N-BE2 + OVCAR-8. As to conditions: read-out: apparent Kd; compound concentrations: 100 nM and 1000 nM (sheet 'Samples'), CATDS: 6.57741887652563E-2; n = 1.
A further test relates to MAPK3. Further details: species or system human, MV4-11 + K-562 + COLO205 + SK-N-BE2 + OVCAR-8. To be noted: read-out: apparent Kd; compound concentrations: 100 nM and 1000 nM (sheet 'Samples'), CATDS: 8.8800747421998102E-2; n = 1.
A further test has as its system NEK2. Further details: species or system human, MV4-11 + K-562 + COLO205 + SK-N-BE2 + OVCAR-8. To be noted: read-out: apparent Kd; compound concentrations: 100 nM and 1000 nM (sheet 'Samples'), CATDS: 7.0168858397625197E-2; n = 1.
The subject of a further test is PBK. More on the design: species or system human, MV4-11 + K-562 + COLO205 + SK-N-BE2 + OVCAR-8. To be noted: read-out: apparent Kd; compound concentrations: 100 nM and 1000 nM (sheet 'Samples'), CATDS: 7.2795732103844296E-2; n = 1.
A further test addresses Q6ZSR9 (human, UniProt Q6ZSR9). More on the design: species or system MV4-11 + K-562 + COLO205 + SK-N-BE2 + OVCAR-8. As to conditions: read-out: apparent Kd; compound concentrations: 100 nM and 1000 nM (sheet 'Samples'), CATDS: 6.3978551473772294E-2; n = 1.
In a further test the test system is RABL3. More on the design: species or system human, MV4-11 + K-562 + COLO205 + SK-N-BE2 + OVCAR-8. To be noted: read-out: apparent Kd; compound concentrations: 100 nM and 1000 nM (sheet 'Samples'), CATDS: 7.0827671495760899E-2; n = 1.
For another test, the system named is TESK1. Further details: species or system human, MV4-11 + K-562 + COLO205 + SK-N-BE2 + OVCAR-8. As to conditions: read-out: apparent Kd; compound concentrations: 100 nM and 1000 nM (sheet 'Samples'), CATDS: 6.7543584282145103E-2; n = 1.

Q6ZSR9, sequence (Q6ZSR9 whole entry, looked up): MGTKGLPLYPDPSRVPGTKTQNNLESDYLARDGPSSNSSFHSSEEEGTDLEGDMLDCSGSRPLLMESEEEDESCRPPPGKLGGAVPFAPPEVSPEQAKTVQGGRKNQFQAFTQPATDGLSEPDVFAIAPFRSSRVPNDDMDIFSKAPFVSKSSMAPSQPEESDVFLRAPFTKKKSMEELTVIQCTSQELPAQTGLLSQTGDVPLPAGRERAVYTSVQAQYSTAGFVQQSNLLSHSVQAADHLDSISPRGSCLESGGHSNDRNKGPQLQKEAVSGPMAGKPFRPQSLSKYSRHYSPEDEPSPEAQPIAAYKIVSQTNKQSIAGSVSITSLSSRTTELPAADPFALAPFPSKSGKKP

With `O=C1N=C(NCCc2ccc(F)cc2)S/C1=C\c1ccc2ncccc2c1` [RO4508340-000], the potency estimated from few doses is 1310 nM with AIFM1; 643 nM with CLK1; 744 nM with CLK4; 2380 nM in the test with CSNK1G1; 948 nM in the test on DAPK3; 2100 nM in the test with DCTPP1. For the same molecule, the potency estimated from few doses in the test on FN3KRP was 1530 nM; in the test on FN3K it was 1520 nM; in the test on MAPK3, 844 nM; with NEK2, 1320 nM; with PBK, 1220 nM; with Q6ZSR9, 1620 nM. Further, the values for the potency estimated from few doses in the test on RABL3 and in the test with TESK1 were 1290 nM and 1430 nM, respectively.
